# Laboratory results: PubChem BioAssay AID720555 (National Center for Advancing Translational Sciences (NCATS), 2013)
# Records with an inconclusive call do not appear. Unmarked numbers belong to inactive results. The source made the active and inactive calls. The call rests on the fitted dose curve; in most records, active means well fitted inhibition curve with a large enough effect; inconclusive means small, poorly fitted or top-dose-only effect; inactive means no such curve, though single readings can be large or run the other way.
# Target: RecQ-like DNA helicase BLM (Homo sapiens) (UniProt P54132)
# Assay: qHTS for Inhibitors of Bloom's syndrome helicase (BLM): Helicase DNA unwinding fluorescent orthogonal confirmatory assay for SAR
# Settings: fluorescence, orthogonal confirmation; series mostly up to 55.6 µM; activity change, negative = inhibition: at the top concentration
# Source text: Human RecQ DNA helicases participate in maintenance of genome stability and DNA repair. While other types of helicases have been explored as targets for drug development, members of the RecQ family have remained less well characterized. Mutations of the Bloom helicase gene have been associated with the rare human genetic disease called Bloom syndrome. […] Moreover, identified inhibitors can be used in cells and animal models to examine the consequences of inhibition on the survival of cancer cells where it has been shown that BLM plays an important role.
# A fluorescence-based, biochemical assay in 1536 well format was developed to evaluate inhibition of BLM DNA unwinding activity. This assay was used to screen the MLPCN library. The resulting compounds were subjected to orthogonal and secondary biochemical assays to triage the initial hits, to classify compounds based on mode of action and to derive structure activity relationships (SARs) of candidate effectors. The data herein is the result of the Helicase DNA unwinding fluorescent orthogonal confirmatory assay. This fluorescent-based assay employs a purified BLM enzyme and utilizes gel electrophoresis to monitor the helicase-mediated unwinding of a fluorescently-labeled DNA substrate. For this assay decrease in the single-stranded DNA product band on the gel = inhibition of the BLM helicase activity. Inhibition is the desired outcome for this assay.
# NIH Chemical Genomics Center [NCGC]
# NIH Molecular Libraries Probe Centers Network [MLPCN]
# Assay Submitter (PI): Opher Gileadi, Structural Genomics Consortium, University of Oxford, UK
# Unwinding assay for the BLM helicase was carried out in a reaction buffer containing 50 mM Tris-HCl pH 7.5, 50mM NaCl, 2mM MgCl2, 2mM ATP, 1mM DTT, and 0.1 mg/ml BSA. Optimal substrate and enzyme concentrations as well as reaction times were determined experimentally. All reactions were performed at room temperature and terminated by the addition of loading buffer containing 20mM EDTA and 2.5% bromophenol blue. Reaction products were then separated on 15% non-denaturing polyacrylamide gels in 1x TAE, and the DNA was visualized using the Bio-Rad ChemiDocTM XRS Gel Imager. Substrate and product bands were quantified using ImageJ. The data was normalized against no-inhibitor and no-enzyme controls.
# Chain of RecQ-like DNA helicase BLM (Homo sapiens) (P54132 whole entry, looked up): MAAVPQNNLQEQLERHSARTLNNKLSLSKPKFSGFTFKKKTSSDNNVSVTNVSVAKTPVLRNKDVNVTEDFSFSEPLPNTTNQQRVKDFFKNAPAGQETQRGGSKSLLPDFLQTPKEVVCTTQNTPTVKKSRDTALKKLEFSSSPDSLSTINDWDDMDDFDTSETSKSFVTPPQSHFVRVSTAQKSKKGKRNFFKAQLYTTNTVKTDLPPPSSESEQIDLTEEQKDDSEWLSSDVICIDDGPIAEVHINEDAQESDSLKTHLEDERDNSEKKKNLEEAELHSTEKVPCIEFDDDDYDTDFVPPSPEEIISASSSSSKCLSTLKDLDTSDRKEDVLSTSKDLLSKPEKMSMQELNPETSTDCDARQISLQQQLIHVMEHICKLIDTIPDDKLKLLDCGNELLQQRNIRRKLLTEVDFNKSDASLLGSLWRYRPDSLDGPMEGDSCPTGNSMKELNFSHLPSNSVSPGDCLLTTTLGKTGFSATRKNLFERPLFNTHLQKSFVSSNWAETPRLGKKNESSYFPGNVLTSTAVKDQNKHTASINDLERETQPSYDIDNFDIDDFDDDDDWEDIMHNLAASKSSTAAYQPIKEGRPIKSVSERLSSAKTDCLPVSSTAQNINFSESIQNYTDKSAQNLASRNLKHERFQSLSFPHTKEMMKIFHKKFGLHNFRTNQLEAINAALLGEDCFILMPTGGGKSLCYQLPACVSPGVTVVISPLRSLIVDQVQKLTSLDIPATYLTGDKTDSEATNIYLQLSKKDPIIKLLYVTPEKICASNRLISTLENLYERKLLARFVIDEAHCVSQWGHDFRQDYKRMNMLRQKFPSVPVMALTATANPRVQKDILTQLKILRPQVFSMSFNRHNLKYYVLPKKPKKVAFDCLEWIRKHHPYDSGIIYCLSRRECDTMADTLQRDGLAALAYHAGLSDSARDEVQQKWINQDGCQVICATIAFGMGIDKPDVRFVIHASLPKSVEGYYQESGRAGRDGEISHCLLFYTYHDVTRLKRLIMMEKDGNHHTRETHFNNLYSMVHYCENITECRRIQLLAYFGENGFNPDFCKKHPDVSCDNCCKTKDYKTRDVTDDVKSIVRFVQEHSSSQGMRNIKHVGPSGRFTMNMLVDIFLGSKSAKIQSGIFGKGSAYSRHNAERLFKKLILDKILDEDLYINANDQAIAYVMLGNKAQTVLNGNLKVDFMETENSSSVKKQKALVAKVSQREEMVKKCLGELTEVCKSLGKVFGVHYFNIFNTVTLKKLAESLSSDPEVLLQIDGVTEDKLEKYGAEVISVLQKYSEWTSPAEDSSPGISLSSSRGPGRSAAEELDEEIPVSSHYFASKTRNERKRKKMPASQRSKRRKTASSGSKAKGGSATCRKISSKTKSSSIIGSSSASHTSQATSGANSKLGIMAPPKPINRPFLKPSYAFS
Structure (SMILES),Potency,"activity change, negative = inhibition"
O=C(Nc1cccc(C(F)(F)F)c1)Nc1nnc(-c2ccncc2)s1,14.1 µM (active),
O=C(Nc1ccccc1)Nc1nnc(-c2ccncc2)s1,,1.11%
Cc1cc(NC(=O)Nc2nnc(-c3ccncc3)s2)ccc1C#N,3.16 µM (active),
O=C(Nc1ccc(-c2cn[nH]c2)cc1)Nc1nnc(-c2ccncc2)s1,31.6 µM (active),
O=C(Nc1ccc(N2CCOCC2)c(C(F)(F)F)c1)Nc1nnc(-c2ccncc2)s1,28.2 µM (active),
Cc1cc(NC(=O)Nc2nnc(-c3ccncc3)s2)ccc1F,15.8 µM (active),
O=C(Nc1ccc(F)c(C(F)(F)F)c1)Nc1nc(-c2ccncc2)cs1,,-3.13% [at 53.6 µM]
O=C(Nc1ccc(Cl)c(C(F)(F)F)c1)Nc1cccc(-c2ccncc2)n1,20 µM (active),
O=C(Nc1ccc(Cl)c(Cl)c1)Nc1ccc(-c2ccncc2)s1,,5.54% [at 53.6 µM]
O=C(Nc1ccc(Cl)c(Cl)c1)Nc1cccc(-c2ccncc2)n1,3.98 µM (active),
O=C(Nc1ccc2ccccc2c1)Nc1nnc(-c2ccncc2)s1,10 µM (active),
N#Cc1cc(NC(=O)Nc2nnc(-c3ccncc3)s2)ccc1F,1.41 µM (active),
O=C(Nc1ccc(Cl)c(Cl)c1)Nc1nnc(-c2cccnc2)s1,3.55 µM (active),
O=C(Nc1cccc(C(=O)O)c1)Nc1nnc(-c2ccncc2)s1,,-8.63%
O=C(Nc1ccc(F)c(F)c1)Nc1nnc(-c2ccncc2)s1,8.91 µM (active),
O=C(Nc1ccc(Cl)c([N+](=O)[O-])c1)Nc1cccc(-c2ccncc2)n1,2.82 µM (active),
O=C(Nc1ccc(F)c(C(F)(F)F)c1)Nc1ccc(-c2ccncc2)s1,,-13.1% [at 53.6 µM]
Cc1cc(NC(=O)Nc2nnc(C3CCCCC3)s2)ccc1F,,2.36%
O=C(Nc1ccc2ccccc2c1)Nc1nnc(-c2ccc(O)cc2)s1,,2.72%
N#Cc1ccc(NC(=O)Nc2nnc(-c3ccncc3)s2)cc1,7.94 µM (active),

Structure (SMILES),Potency,"activity change, negative = inhibition"
CC(C)(C)c1ccc(-c2nnc(NC(=O)Nc3ccc4ccccc4c3)s2)cc1,,5.46%
CCOc1ccc(NC(=O)Nc2ccc(-c3nc4ccccc4[nH]3)cc2)cc1,,-5.73%
O=C(Nc1ccc(Cl)c(Cl)c1)Nc1nnc(-c2ccncc2)s1,1.58 µM (active),
O=C(Nc1ccc(Br)c(Br)c1)Nc1nnc(-c2cccnc2)s1,3.55 µM (active),
N#Cc1cc(NC(=O)Nc2nnc(-c3ccncc3)s2)ccc1-c1ccc[nH]1,3.55 µM (active),
O=C(Nc1nnc(-c2ccncc2)s1)Nc1ccc(Cl)cc1Cl,31.6 µM (active),
O=C(Nc1ccc2ccccc2c1)Nc1nnc(-c2ccccc2F)s1,,-2.28%
O=C(Nc1ccc2ccccc2c1)Nc1nnc(-c2ccc(Cl)cc2)s1,,-10.2%
CC(=O)c1ccc(NC(=O)Nc2nnc(-c3ccncc3)s2)cc1,,3.44%
S=C(Nc1ccc(Cl)c(Cl)c1)Nc1nnc(-c2ccncc2)o1,,1.29%
O=c1c(Nc2ccc(Cl)c(Cl)c2)c(Nc2nnc(-c3ccncc3)s2)c1=O,14.1 µM (active),
O=c1c(Nc2ccc(Br)c(Br)c2)c(Nc2nnc(-c3ccncc3)s2)c1=O,6.31 µM (active),
O=C(Nc1ccc(N2CCOCC2)c(F)c1)Nc1nnc(-c2ccncc2)s1,,-0.865% [at 53.6 µM]
CCOC(=O)c1cccc(NC(=O)Nc2nnc(-c3ccncc3)s2)c1,,10.3%
N#Cc1cc(NC(=O)Nc2nnc(-c3ccncc3)s2)ccc1Cl,0.398 µM (active),
O=C(NCc1ccccc1)Nc1nnc(-c2ccncc2)s1,,-10.1%
O=C(Nc1ccc(-n2cncn2)c(F)c1)Nc1nnc(-c2ccncc2)s1,14.1 µM (active),
O=C(Nc1ccc2ccccc2c1)Nc1nnc(-c2ccc(F)cc2)s1,,-1.89%
Cc1cc(NC(=O)Nc2nnc(-c3cccnc3)s2)ccc1Br,5.62 µM (active),
O=C(Nc1ccc(Cl)c(C(F)(F)F)c1)Nc1nnc(-c2cccnc2)s1,3.16 µM (active),
